Hits are enriched below; roughly 4.1% of the tested compounds scored in any of these assays.
Rv3671c inh – Rv3671c serine protease inhibitors, primary screen, biochemical, fluorescence polarization, M. tuberculosis H37Rv; 0.048% of 320,000 active; inhibition, % at 5.96 µM; P9WHR9; in the data active means inhibition above about 38%;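 further: extracellular domain of Rv3671c used as enzyme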
BH1578 lux ind – inducers of Vibrio cholerae quorum light production without autoinducers, primary screen, BH1578 luxS cqsA deficient, single point; V. cholerae BH1578 lux reporter, luminescence, 6 h; activation, % at 18.7 µM; 0.16% of 350,000 active; AID 588436, 2011; in the data active means activation mostly above about 9.7%, no sharp cut-off
Mtb UGM inh – M. tuberculosis UGM enzyme inhibitors, primary screen, biochemical, fluorescence polarization, single point; UDP-galactopyranose mutase (Mycobacterium tuberculosis (strain ATCC 25618 / H37Rv)), …; purified UGM, fluorescence polarization probe displacement; inhibition, % at 10 µM; 0.06% of 320,000 active; in the data active means inhibition above about 10%, passing the limit was not always enough
GDH-TPI counter-1 – GDH-TPI coupling enzyme inhibitors, primary screen, artefact control for M. tuberculosis FBA inhibitor project, biochemical, absorbance, full deck; GDH-TPI coupled enzyme counterscreen, NADH absorbance; inhibition, % at 4.8 µM; 1.2% of 360,000 active; AID 588335, 2011; in the data active means inhibition above about 30%
RecA splice inh – Mtb RecA intein splicing inhibitors, primary screen, biochemical, fluorescence, HTS; AID 2221, 2009; Protein RecA (Mycobacterium tuberculosis (strain ATCC 25618 / H37Rv)), P9WHJ3; inhibition, % (test concentration not listed); 0.75% of 290,000 active; cell-free RecA intein splicing; in the data active means inhibition above about 30%
Target sequence (P9WHJ3 whole entry, looked up, canonical isoform): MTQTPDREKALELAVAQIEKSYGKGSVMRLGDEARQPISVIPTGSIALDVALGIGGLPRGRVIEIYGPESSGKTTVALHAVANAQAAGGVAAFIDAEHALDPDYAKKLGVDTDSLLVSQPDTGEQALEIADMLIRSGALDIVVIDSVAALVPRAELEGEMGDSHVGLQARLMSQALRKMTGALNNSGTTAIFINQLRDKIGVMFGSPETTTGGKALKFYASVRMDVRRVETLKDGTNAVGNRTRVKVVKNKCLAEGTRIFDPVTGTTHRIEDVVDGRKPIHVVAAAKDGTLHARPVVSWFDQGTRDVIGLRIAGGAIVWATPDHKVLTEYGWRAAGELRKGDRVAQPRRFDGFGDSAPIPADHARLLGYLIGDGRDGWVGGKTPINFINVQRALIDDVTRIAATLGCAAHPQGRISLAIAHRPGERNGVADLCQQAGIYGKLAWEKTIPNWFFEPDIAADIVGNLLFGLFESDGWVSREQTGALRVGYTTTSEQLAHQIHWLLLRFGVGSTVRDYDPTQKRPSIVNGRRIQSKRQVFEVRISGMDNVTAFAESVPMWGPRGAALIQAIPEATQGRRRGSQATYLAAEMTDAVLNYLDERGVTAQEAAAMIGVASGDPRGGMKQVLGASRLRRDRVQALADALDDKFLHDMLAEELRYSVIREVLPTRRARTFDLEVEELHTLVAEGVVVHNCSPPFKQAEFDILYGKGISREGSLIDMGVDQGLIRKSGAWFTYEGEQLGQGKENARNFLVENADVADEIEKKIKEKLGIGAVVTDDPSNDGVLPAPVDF
Mtb FBA inh – Mtb FBA enzyme inhibitors, primary screen, biochemical, fluorescence, strain H37Rv; Fructose-bisphosphate aldolase (Mycobacterium tuberculosis (strain ATCC 25618 / H37Rv)), …; purified M. tuberculosis FBA, fluorescence read-out; inhibition, % at 1 µM; 2.3% of 360,000 active
Mtb FBA inh conf – M. tuberculosis aldolase blockers, biochemical, fluorescence, strain H37Rv, confirmation; shares compounds with Mtb FBA inh; purified M. tuberculosis FBA, fluorescence read-out; inhibition, % at 1 µM; 78% of 5,600 active; AID 651616, 2012
GDH-TPI counter-2 – GDH-TPI coupling enzyme inhibitors, artefact control for M. tuberculosis FBA inhibitor project, biochemical, fluorescence, high throughput | shares compounds with Mtb FBA inh | GDH-TPI coupled enzyme counterscreen | inhibition, % at 1 µM | 81% of 5,600 active | AID 652141, 2013; in the data active means inhibition above about 10%
GDH-TPI DR – GDH-TPI coupling enzyme inhibitors, dose response, artefact control for M. tuberculosis FBA inhibitor project, biochemical, fluorescence, IC50 | GDH-TPI coupled enzyme assay, artifact counterscreen | IC50, µM | 79% of 170 active | AID 652145, 2013 | shares compounds with Mtb FBA inh; call rule not given here
A number is an active result. Unless noted, no stated cut-off is given here; in the data, active means inhibition above about 27%; inactive means the rest.

What do the screens show for `COc1cccc(OCc2cc(C3Nc4ccccc4C(=O)N3Cc3ccco3)ccc2OC)c1` (stereo unspecified)?
BH1578 lux ind: inactive; GDH-TPI counter-1: inactive; RecA splice inh: inactive; Mtb FBA inh: inactive

What do the screens show for `Cc1c(C)c2ccc(OCC(=O)N3CCC(C(=O)O)(c4ccccc4)CC3)c(C)c2oc1=O`?
Rv3671c inh: inactive; BH1578 lux ind: inactive; Mtb UGM inh: inactive; GDH-TPI counter-1: inactive; RecA splice inh: inactive; Mtb FBA inh: 99.2; Mtb FBA inh conf: 102.5; GDH-TPI counter-2: 90.6

How did C(=N\n1cnnc1)/c1nc2ccccc2[nH]1 do in these assays?
Rv3671c inh: inactive; BH1578 lux ind: inactive; Mtb UGM inh: inactive; GDH-TPI counter-1: inactive; RecA splice inh: inactive; Mtb FBA inh: 74; Mtb FBA inh conf: 60; GDH-TPI counter-2: 49

Results for Cc1ccc(NC(=O)c2cc(NC(=O)c3ccccc3C(=O)O)ccc2N2CCCCC2)cc1 ?
Rv3671c inh: inactive; BH1578 lux ind: inactive; Mtb UGM inh: inactive; GDH-TPI counter-1: inactive; RecA splice inh: inactive; Mtb FBA inh: inactive

How did O=C(Oc1cccc(N2C(=O)CCC2=O)c1)C1CC(=O)N(c2ccc(F)cc2)C1 (stereo unspecified) do in these assays?
Rv3671c inh: inactive; BH1578 lux ind: inactive; Mtb UGM inh: inactive; GDH-TPI counter-1: inactive; RecA splice inh: inactive; Mtb FBA inh: inactive

How did COc1cc(-c2nc3ccccn3c2NCc2ccccc2)ccc1SC1CCCCC1 do in these assays?
Rv3671c inh: inactive; BH1578 lux ind: inactive; Mtb UGM inh: inactive; GDH-TPI counter-1: inactive; RecA splice inh: inactive; Mtb FBA inh: 45; Mtb FBA inh conf: 84; GDH-TPI counter-2: 52

What do the screens show for `C=CCN1N=C(/C=C/c2ccc(C)cc2)CCC1=O`?
Rv3671c inh: inactive; BH1578 lux ind: inactive; Mtb UGM inh: inactive; GDH-TPI counter-1: inactive; RecA splice inh: inactive; Mtb FBA inh: inactive

How did O=c1[nH]cnc2nc(-c3ccccc3)c(-c3ccccc3)nc12 do in these assays?
Rv3671c inh: inactive; BH1578 lux ind: inactive; Mtb UGM inh: inactive; GDH-TPI counter-1: inactive; RecA splice inh: inactive; Mtb FBA inh: 50.0; Mtb FBA inh conf: inactive; GDH-TPI counter-2: inactive

What do the screens show for `O=C(NCc1nnnn1-c1ccc(F)cc1)c1ccc(S(=O)(=O)N2CCOCC2)cc1`?
BH1578 lux ind: inactive; GDH-TPI counter-1: inactive; Mtb FBA inh: inactive

Results for c1ccc(Nc2cccc3c(Nc4ccccc4)cccc23)cc1 ?
Rv3671c inh: inactive; BH1578 lux ind: inactive; Mtb UGM inh: inactive; GDH-TPI counter-1: inactive; RecA splice inh: inactive; Mtb FBA inh: 28; Mtb FBA inh conf: 36; GDH-TPI counter-2: 34

How did CC1(C)CC(=O)C2=C(C1)c1c(ccc3ccccc13)NC2c1ccco1 (stereo unspecified) do in these assays?
Rv3671c inh: inactive; BH1578 lux ind: inactive; Mtb UGM inh: inactive; GDH-TPI counter-1: inactive; RecA splice inh: inactive; Mtb FBA inh: 87; Mtb FBA inh conf: 104; GDH-TPI counter-2: 89

How did CCOC(=O)C1CCN(C(=O)c2cc3cc4ccc(OC)cc4nc3o2)CC1 do in these assays?
Rv3671c inh: inactive; BH1578 lux ind: inactive; Mtb UGM inh: inactive; GDH-TPI counter-1: inactive; RecA splice inh: inactive; Mtb FBA inh: 106; Mtb FBA inh conf: inactive; GDH-TPI counter-2: 17

How did CC(C)=CC(=O)O[C@@H]1Cc2c(ccc3ccc(=O)oc23)OC1(C)C do in these assays?
Rv3671c inh: inactive; BH1578 lux ind: inactive; Mtb UGM inh: inactive; GDH-TPI counter-1: inactive; Mtb FBA inh: 33; Mtb FBA inh conf: 35; GDH-TPI counter-2: 26

Results for O=C(NCCN1CCOCC1)C(=O)NCc1ccco1 ?
Rv3671c inh: inactive; BH1578 lux ind: inactive; Mtb UGM inh: inactive; GDH-TPI counter-1: inactive; RecA splice inh: inactive; Mtb FBA inh: inactive

Results for NC(=O)c1ccc(Nc2nnc(-c3ccc(O)cc3)c3ccccc23)cc1 ?
Rv3671c inh: inactive; BH1578 lux ind: inactive; Mtb UGM inh: inactive; GDH-TPI counter-1: inactive; RecA splice inh: inactive; Mtb FBA inh: inactive

Results for O=C(Nc1cccc(F)c1)N1CCN(C(=O)c2ccco2)CC1 ?
Rv3671c inh: inactive; BH1578 lux ind: inactive; Mtb UGM inh: inactive; GDH-TPI counter-1: inactive; RecA splice inh: inactive; Mtb FBA inh: inactive

Results for COc1ccc(CC2(c3ccccc3)NC(=O)NC2=O)cc1 (stereo unspecified) ?
BH1578 lux ind: inactive; GDH-TPI counter-1: inactive; Mtb FBA inh: inactive

What do the screens show for `Cn1c(=O)c2cc(NC(=O)NCc3ccccc3)ccc2n1C/C=C/c1ccccc1`?
BH1578 lux ind: inactive; GDH-TPI counter-1: inactive; Mtb FBA inh: 77; Mtb FBA inh conf: 99; GDH-TPI counter-2: 60

Results for Cc1cc(N2CCN(C)CC2)ccc1NC(=O)c1cccc(S(=O)(=O)N2CCc3ccccc3C2)c1 ?
Rv3671c inh: inactive; BH1578 lux ind: inactive; Mtb UGM inh: inactive; GDH-TPI counter-1: inactive; RecA splice inh: inactive; Mtb FBA inh: inactive

How did Nc1c(C(=O)NCCN2CCOCC2)c2nc3ccccc3nc2n1Cc1ccco1 do in these assays?
Rv3671c inh: inactive; BH1578 lux ind: inactive; Mtb UGM inh: inactive; GDH-TPI counter-1: inactive; RecA splice inh: inactive; Mtb FBA inh: 85.5; Mtb FBA inh conf: 98.4; GDH-TPI counter-2: 95.5

Results for Nc1ccc2c(c1)C(=O)N(CCCCCC(=O)O)C2 ?
Rv3671c inh: inactive; BH1578 lux ind: inactive; Mtb UGM inh: inactive; GDH-TPI counter-1: inactive; RecA splice inh: inactive; Mtb FBA inh: 38; Mtb FBA inh conf: 121; GDH-TPI counter-2: 110

How did Oc1ccc(-c2cn3ccccc3n2)cc1 do in these assays?
Rv3671c inh: inactive; BH1578 lux ind: inactive; Mtb UGM inh: inactive; GDH-TPI counter-1: inactive; RecA splice inh: inactive; Mtb FBA inh: 57; Mtb FBA inh conf: inactive; GDH-TPI counter-2: inactive

Results for COc1ccc(/C=C/C(=O)Nc2ccccc2C(=O)O)cc1 ?
Rv3671c inh: inactive; BH1578 lux ind: inactive; Mtb UGM inh: inactive; GDH-TPI counter-1: inactive; RecA splice inh: inactive; Mtb FBA inh: inactive

What do the screens show for `Cc1ccc(NC(=O)Nc2cccc(Cl)c2)c(C(=O)O)c1`?
Rv3671c inh: inactive; BH1578 lux ind: inactive; Mtb UGM inh: inactive; GDH-TPI counter-1: inactive; RecA splice inh: inactive; Mtb FBA inh: 94; Mtb FBA inh conf: 104; GDH-TPI counter-2: 78

Results for O=C(c1ccccc1)n1ccc(-c2cnc(-c3ccccc3)s2)n1 ?
Rv3671c inh: inactive; BH1578 lux ind: inactive; Mtb UGM inh: inactive; GDH-TPI counter-1: inactive; RecA splice inh: inactive; Mtb FBA inh: 95; Mtb FBA inh conf: 73; GDH-TPI counter-2: 58

High-throughput results: PubChem BioAssay, several laboratories
